High-throughput results deposited in PubChem BioAssay by National Center for Advancing Translational Sciences (NCATS).
Shown are actives, neighbours in structure and some others; about 8% of the full set was active somewhere.
HCV inhibitor: qHTS Assay for Inhibitors of Hepatitis C Virus (HCV); Huh7.5.1 HCVcc-Cre infection, luciferase reporter, 44 h; Potency, µM (series often up to 41.8 µM), usual class: inhibitors; 340,000 tested, 3.4% active; active = well fitted inhibition curve with a large enough effect; inconclusive = small, poorly fitted or top-dose-only effect, or another doubt; inactive = no such curve, though single readings can be large or run the other way
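Compounds are dispensed onto cells plated 4 h earlier at 1,000 per well, with HCVcc-Cre virus (about 0.5 moi) added next. Following 44 h of culture, luminescent signal is measured for 15 sec after 15 min with substrate at room temperature.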
Lassa entry inh: qHTS for Inhibitors of binding or entry into cells for Lassa Virus; Lassa virus pseudotype entry inhibition, cell reporter; Potency, µM (doses to about 37.9 µM), hits mostly inhibitors; 300,000 tested, 1.2% active; AID 540256, 2011; calls by dose curve; tested in HEK293 cells; also: nearly all actives have a fitted effect of over 50% in size
FMDV antiviral: High Throughput Screening for Foot and Mouth Disease Virus Antivirals | FMDV antiviral cell-based qHTS | Potency, µM (top dose mostly 57.9 µM), usual class: inhibitors | 410,000 tested, 1.2% active; calls by dose curve; tested in HEK293T cells; also: read-out not given here; nearly all actives have a fitted effect of over 45% in size
SARS PLpro yeast: qHTS of Yeast-based Assay for SARS-CoV PLP; S. cerevisiae expressing SARS-CoV PLpro, growth rescue; Potency, µM (highest dose often 32.9 µM), actives largely listed as activators; 330,000 tested, 0.19% active; calls by dose curve; also: nearly all actives have a fitted effect of over 55% in size
MARV entry inh: qHTS for inhibitors of binding or entry into cells for Marburg Virus; 300,000 tested, 1.8% active; Marburg virus pseudotyped entry inhibition, cell reporter; AID 540276, 2011; Potency, µM (top dose mostly 37.8 µM), usual class: inhibitors; calls by dose curve; tested in HEK293 cells
HCMV antiviral: qHTS Assay for inhibitors of the human cytomegalovirus (HCMV). HFF cells, HCMV-luciferase reporter, 72 h; active compounds read low. activity change, negative = inhibition, % at 57.5 µM. 410,000 tested, 4.5% active. AID 1259415, 2018; in the data active = activity change below about -60%; inconclusive = no clear call, values can overlap the other calls; inactive = above about -39%
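Two-dose cell screen: HFF monolayers treated with compounds and infected with luciferase-expressing HCMV at 1 PFU/cell, 72 h at 37C, then lysed for luciferase measurement.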
A number is an active result; - = inactive; ? = inconclusive; . = no result given; ! = a repeat was not active; [ ] = another dose, or the depositor's remark.

SMILES | HCV inhibitor | Lassa entry inh | FMDV antiviral | SARS PLpro yeast | MARV entry inh | HCMV antiviral
COC(=O)[C@@H]1C[C@]2(OC(=O)c3ccccc3)C=CC(=O)C[C@@H]2N1C(=O)OCc1ccccc1 | ? | 7.3µM | 22µM | - | ? | -98
Cn1c(N)c(N2CCN(c3ccccc3)CC2)c(=O)[nH]c1=O | - | - | ? | - | - | -
COc1cc(-c2ccc3ncc(-c4cccc(C(F)(F)F)c4)n3n2)cc(OC)c1OC | . | . | . | . | . | -95
CN(c1cccc(NC(=O)c2ccc(Cl)c(S(=O)(=O)Nc3ccccc3)c2)c1)S(C)(=O)=O | 10µM | - | - | - | 3.7µM | -
C[C@]12CC[C@@H]3c4ccc(O)cc4CC[C@H]3[C@@H]1CCC2=O | -[8.37 µM] | ? | - | - | ? | -
CC(CCc1ccccc1)NC(=O)CCNS(=O)(=O)c1ccccc1C(F)(F)F (stereo unspecified) | ? | . | - | - | . | -
O=C(NCC1CC1)c1ccccc1Cl | - | . | - | - | . | -
O=S(=O)(c1ccc(-c2csc(Nc3ccc(Br)cc3)n2)cc1)N1CCCC1 | ? | - | ? | - | - | -73
O=C(COC(=O)c1ccc(S(=O)(=O)N2CCOCC2)cc1)NCc1cccs1 | - | - | - | - | ? | -
COc1ccc(NS(=O)(=O)c2cccc(C(=O)NNC(=O)NCCCl)c2)cc1 | - | - | - | - | - | -65
COc1ccc(Oc2nc3c(c(=O)n(C)c(=O)n3C)n2Cc2cccc(OC)c2)cc1 | - | ? | ? | - | - | -
CCOC(=O)C1(C)CCN1C(=O)c1ccc(Cl)nc1 (stereo unspecified) | . | . | - | . | . | -
c1ccc(-c2n[nH]c3c2CCC3)cc1 | 13µM | - | - | - | ? | -
Cc1cccc(NC(c2ccc(C)s2)c2ccc3ccc(C)nc3c2O)n1 (stereo unspecified) | ? | - | ? | - | - | -95
COc1ccc(NS(=O)(=O)c2cccc(C(=O)N3CCN(S(=O)(=O)c4ccccc4)CC3)c2)cc1 | 10µM | . | ? | . | . | -
COc1cc(/C=N\NC(=O)c2ccc(-c3ccccc3)cc2)cc(Br)c1O | ? | - | - | - | ? | -68
COc1ccccc1-c1nnc(SCC(=O)NC2CCS(=O)(=O)C2)n1CCc1ccccc1 (stereo unspecified) | - | - | - | - | - | -
COc1ccc(/C=N/NC(=O)c2ccc(O)cc2)cc1CN1CCCc2ccccc21 | ? | ? | 40µM | - | - | -
Cc1cccc(Nc2cc(Cl)nc(SCC(=O)O)n2)c1C | . | . | - | . | . | -
COc1ccc(NC(=O)c2ccc3c(c2)OCO3)cc1S(=O)(=O)N1CCOCC1 | - | . | - | - | . | -
O=C(NC(=S)Nc1ccc(N2CCCCC2)c(Cl)c1)c1ccc2c(c1)OCCO2 | 3.5µM | ? | ? | - | 1.4µM | -63
Cc1ccc(CNC(=O)C(=O)NCC2OCCN2S(=O)(=O)c2ccc(Br)cc2)cc1 (stereo unspecified) | . | 7.9µM | ? | - | ? | ?
Cc1cc(O)cc2c1C1CCC3(C)C(=O)CCC3C1C=C2 (stereo unspecified) | - | - | - | . | ? | -97
Cc1nn(CCC(=O)N2CCN(c3ccccc3)CC2)c(C)c1S(=O)(=O)N1CCCC1 | . | - | - | . | . | -
O=C(Nc1ccc(Cl)c(S(=O)(=O)N2CCOCC2)c1)c1ccc(OCC2CCCO2)cc1 (stereo unspecified) | ? | ? | 7.9µM | - | 2.2µM | .
COc1ccc2c(c1)sc1nc(-c3ccccc3)cn12 | ? | 0.5µM | 7.9µM | - | 0.71µM | -98
COc1ccc(C(Nc2cc(C)ccn2)c2ccc3ccc(C)nc3c2O)cc1 (stereo unspecified) | ? | ? | - | - | ? | -
CNC(=O)COC(=O)c1ccccc1C(=O)c1ccc(Cl)c([N+](=O)[O-])c1 | ? | . | ? | - | . | -100
